From PubChem BioAssay (Tox21)
Records with an inconclusive call do not appear. Activity calls are given as the source filed them. Unless noted, calls follow the shape of the dose curve; as a rule, active = well fitted curve in the direction sought with a large enough effect in the repeat runs; inconclusive = weak or mixed curves; inactive = no such curve, though single readings can be large; an effect the other way counts as inactive or inconclusive.

Experiments:
[1] = qHTS assay to identify aromatase inhibitors - cell viability counter screen (AID 743084);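 also: cells stimulated with testosterone during compound exposure; nearly all actives have a fitted effect of over 55% in size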
[2] = target: Aryl hydrocarbon receptor (Homo sapiens) (UniProt P35869); experiment: qHTS assay to identify small molecule that activate the aryl hydrocarbon receptor (AhR) signaling pathway (AID 743085);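 also: HG2L7.5c1 human HepG2 liver cells with stably integrated DRE-driven firefly reporter; series mostly up to about 70 µM; nearly all actives have a fitted effect of over 15% in size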
Method in brief: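 Luminescence (ONE-Glo) from a dioxin-responsive-element luciferase reporter in HG2L7.5c1 HepG2 cells after 24 hr compound exposure at 37C; viability measured by CellTiter-Fluor fluorescence beforehand.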

[3] = qHTS assay to identify small molecule that activate the aryl hydrocarbon receptor (AhR) signaling pathway - cell viability counter screen (AID 743086);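 also: HepG2 liver cells carrying the AhR DRE luciferase reporter; series mostly up to about 70 µM; nearly all actives have a fitted effect of over 45% in size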
Method in brief: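 HepG2-AhR-luc (HG2L7.5c1) cells, 4000/well, treated 24 h at 37 C with compound; viability measured as CellTiter-Fluor fluorescence after 30 min in the same wells as the luciferase read.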

[4] = target: Peroxisome proliferator-activated receptor gamma (Homo sapiens) (UniProt P37231); experiment: qHTS assay to identify small molecule agonists of the peroxisome proliferator-activated receptor gamma (PPARg) signaling pathway (AID 743094; active = well fitted activation curve with a large enough effect in the signal ratio in the repeat runs, not every such curve was filed as active; the % refers to the signal ratio)
Method in brief: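 Agonist activity was taken from a beta-lactamase reporter (FRET substrate, 1 h at room temperature) in HEK293H cells carrying a PPARg UAS-bla construct. Compounds in DMSO were incubated 17 h at 37C after a 5 h cell pre-incubation.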

[5] = qHTS assay to identify small molecule antagonists of the peroxisome proliferator-activated receptor gamma (PPARg) signaling pathway - cell viability counter screen (AID 743194); also: nearly all actives have a fitted effect of over 55% in size
Method in brief: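 Cytotoxicity counter screen in PPARg-bla HEK293H cells, same wells as reporter assay. Compounds plus 50 nM rosiglitazone (final) for 17 h at 37 C, then viability read by CellTiter-Glo luminescence.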

[6] = qHTS assay for small molecule agonists of the antioxidant response element (ARE) signaling pathway - cell viability counter screen (AID 743203; calls by dose curve; also: nearly all actives have a fitted effect of over 55% in size)
Method in brief: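 Viability counter screen: CellTiter-Glo luminescence, read after 30 min at room temperature, in ARE-bla HepG2 wells. Compound exposure lasted 16 h at 37C/5% CO2, following a 5 h pre-incubation of the cells after plating.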

[7] = qHTS assay for small molecule activators of the heat shock response signaling pathway - cell viability counter screen (AID 743209); also: nearly all actives have a fitted effect of over 50% in size
Method in brief: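 Cytotoxicity counter screen run in the same wells as the heat-shock bla reporter assay: HeLa HSE-bla cells, 5 h compound exposure at 37 C, viability read by CellTiter-Glo luminescence.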

[8] = qHTS assay for small molecule activators of the heat shock response signaling pathway (AID 743210; active = well fitted activation curve with a large enough effect in the signal ratio in the repeat runs, with a control signal flat, not every such curve was filed as active; the % refers to the signal ratio;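 also: HeLa cells with beta-lactamase reporter driven by heat shock elements; series mostly up to about 63 µM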)
Method in brief: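 Beta-lactamase reporter read-out: FRET substrate fluorescence after 2.5 h at RT, following 5 h compound treatment at 37 C of HeLa cells carrying HSE-driven bla reporter; quantitative HTS format.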

[9] = qHTS assay to identify small molecule agonists of the peroxisome proliferator-activated receptor delta (PPARd) signaling pathway - cell viability counter screen (AID 743211); also: nearly all actives have a fitted effect of over 55% in size
Method in brief: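 Viability was measured as CellTiter-Glo luminescence (30 min, room temperature) in the same wells as the beta-lactamase readout. GeneBLAzer PPARd UAS-bla HEK293H cells received compound after 5 h plating and were incubated 17 h at 37 C.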

[10] = target: Peroxisome proliferator-activated receptor delta (Homo sapiens) (UniProt Q03181); experiment: qHTS assay to identify small molecule agonists of the peroxisome proliferator-activated receptor delta (PPARd) signaling pathway (AID 743212; calls by dose curve)
Method in brief: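 Read-out: beta-lactamase FRET fluorescence after 2 h room-temperature incubation with LiveBLAzer B/G substrate. Cells were HEK293H carrying a UAS-bla reporter for PPARd, treated at 37 C with DMSO-dissolved compounds.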

[11] = qHTS assay to identify small molecule antagonists of the peroxisome proliferator-activated receptor delta (PPARd) signaling pathway - cell viability counter screen (AID 743213); also: nearly all actives have a fitted effect of over 50% in size
Method in brief: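 PPARd-bla HEK293H cells (3000/well) got compound plus 300 nM L165041 agonist for 17 h at 37 C. Viability in the same wells came from CellTiter-Glo luminescence after 30 min at room temperature.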

[12] = target: Peroxisome proliferator-activated receptor delta (Homo sapiens) (UniProt Q03181); experiment: qHTS assay to identify small molecule antagonists of the peroxisome proliferator-activated receptor delta (PPARd) signaling pathway (AID 743215; active = well fitted inhibition curve with a large enough effect in the signal ratio in the repeat runs, not every such curve was filed as active; the % refers to the signal ratio;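 also: cells stimulated with agonist L165041 at 300 nM final during compound exposure; series mostly up to about 62 µM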)
Method in brief: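 Agonist L165041 (300 nM final) added with compound to PPARd-bla HEK293H UAS-bla reporter cells; 17 h incubation at 37 C. Read-out: LiveBLAzer FRET substrate, 2 h at room temperature, fluorescence intensity.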

[13] = target: Bile acid receptor (Homo sapiens) (UniProt Q96RI1); experiment: qHTS assay to identify small molecule antagonists of the farnesoid-X-receptor (FXR) signaling pathway (AID 743217; active = well fitted inhibition curve with a large enough effect in the signal ratio in the repeat runs, not every such curve was filed as active; the % refers to the signal ratio)
Method in brief: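 Antagonist mode: chenodeoxycholic acid at 50 uM final stimulates a UAS-driven beta-lactamase reporter in HEK 293T FXR-bla cells during 16 h, 37C compound exposure. Read-out is FRET substrate fluorescence after 2 h at room temperature.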

[14] = qHTS assay to identify small molecule agonists of the farnesoid-X-receptor (FXR) signaling pathway - cell viability counter screen (AID 743218); also: nearly all actives have a fitted effect of over 45% in size
Method in brief: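 Viability counter screen in the same wells: CellTiter-Glo luminescence, 30 min room-temperature incubation, measured after the beta-lactamase read. Cells were GeneBLAzer FXR-UAS-bla HEK 293T, compound-treated 16 h at 37C.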

[15] = target: Bile acid receptor (Homo sapiens) (UniProt Q96RI1); experiment: qHTS assay to identify small molecule agonists of the farnesoid-X-receptor (FXR) signaling pathway (AID 743220; active = well fitted activation curve with a large enough effect in the signal ratio in the repeat runs, not every such curve was filed as active; the % refers to the signal ratio)
Method in brief: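 FXR-UAS-bla HEK 293T cells carrying a UAS-driven beta-lactamase reporter were plated for 5 h at 37C/5% CO2, then exposed to DMSO-dissolved Tox21 10K compounds for 16 h at 37C. A LiveBLAzer B/G FRET substrate was loaded for 2 h at room temperature before fluorescence reading.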

[16] = qHTS assay to identify small molecule antagonists of the farnesoid-X-receptor (FXR) signaling pathway - cell viability counter screen (AID 743221; active = well fitted cell-killing curve with a large enough effect in the repeat runs, not every such curve was filed as active; also: nearly all actives have a fitted effect of over 50% in size)
Method in brief: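 Cytotoxicity counter screen run in the FXR-bla reporter wells: HEK 293T cells exposed to compound with 50 uM (final) chenodeoxycholic acid for 16 h, 37 C, then viability measured by CellTiter-Glo luminescence after 30 min, room temperature.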

[17] = target: Vitamin D3 receptor (Homo sapiens) (UniProt P11473); experiment: qHTS assay to identify small molecule agonists of the vitamin D receptor (VDR) signaling pathway (AID 743222; calls by dose curve)
Method in brief: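 Agonist mode, beta-lactamase reporter: fluorescence from LiveBLAzer B/G FRET substrate (2 h, room temperature) read after 16 h compound treatment at 37 C of VDR-bla cells, which were pre-incubated 4 h after seeding.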

[18] = target: Vitamin D3 receptor (Homo sapiens) (UniProt P11473); experiment: qHTS assay to identify small molecule antagonists of the vitamin D receptor (VDR) signaling pathway (AID 743223; active = well fitted inhibition curve with a large enough effect in the signal ratio in the repeat runs, not every such curve was filed as active; the % refers to the signal ratio)
Method in brief: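 Antagonist mode: compound added to VDR-bla cells alongside agonist 1alpha,25-dihydroxyvitamin D3 (3 nM final), incubation 16 h at 37C. Read-out is LiveBLAzer FRET fluorescence, 2 h at room temperature.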

[19] = target: Peroxisome proliferator-activated receptor gamma (Homo sapiens) (UniProt P37231); experiment: qHTS assay to identify small molecule antagonists of the peroxisome proliferator-activated receptor gamma (PPARg) signaling pathway (AID 743191; calls by dose curve; also: series mostly up to about 63 µM; nearly all actives have a fitted effect of over 30% in size)
Method in brief: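 GeneBLAzer PPARg UAS-bla HEK293H cells, 5 h post-plating, exposed to compounds 17 h at 37C. LiveBLAzer B/G FRET substrate added for 1 h at room temperature; beta-lactamase reporter read by fluorescence intensity.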

[20] = qHTS assay for small molecule agonists of the antioxidant response element (ARE) signaling pathway (AID 743202; active = well fitted activation curve with a large enough effect in the signal ratio in the repeat runs, not every such curve was filed as active; the % refers to the signal ratio)
Method in brief: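 HepG2 ARE-bla reporter line, 2,000 cells/well; 5 h preincubation 37 C/5% CO2; compound (DMSO) 16 h 37 C; B/G FRET substrate 2 h RT; fluorescence intensity.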

Measured: Potency

Chain of Peroxisome proliferator-activated receptor gamma (Homo sapiens) (P37231 whole entry, looked up): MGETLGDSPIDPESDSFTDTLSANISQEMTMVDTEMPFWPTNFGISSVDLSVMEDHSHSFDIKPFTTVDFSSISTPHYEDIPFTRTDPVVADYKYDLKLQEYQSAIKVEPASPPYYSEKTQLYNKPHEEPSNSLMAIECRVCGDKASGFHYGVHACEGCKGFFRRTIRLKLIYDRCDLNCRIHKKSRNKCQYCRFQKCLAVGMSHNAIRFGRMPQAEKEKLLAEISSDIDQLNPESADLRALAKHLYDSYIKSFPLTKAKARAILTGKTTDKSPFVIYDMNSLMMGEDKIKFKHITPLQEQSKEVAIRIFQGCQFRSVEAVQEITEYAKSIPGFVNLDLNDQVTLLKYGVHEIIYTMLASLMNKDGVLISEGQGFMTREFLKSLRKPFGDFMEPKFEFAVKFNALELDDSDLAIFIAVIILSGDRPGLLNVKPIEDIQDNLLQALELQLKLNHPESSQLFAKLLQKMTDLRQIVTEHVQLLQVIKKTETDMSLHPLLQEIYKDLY
Chain of Aryl hydrocarbon receptor (Homo sapiens) (P35869 whole entry, looked up): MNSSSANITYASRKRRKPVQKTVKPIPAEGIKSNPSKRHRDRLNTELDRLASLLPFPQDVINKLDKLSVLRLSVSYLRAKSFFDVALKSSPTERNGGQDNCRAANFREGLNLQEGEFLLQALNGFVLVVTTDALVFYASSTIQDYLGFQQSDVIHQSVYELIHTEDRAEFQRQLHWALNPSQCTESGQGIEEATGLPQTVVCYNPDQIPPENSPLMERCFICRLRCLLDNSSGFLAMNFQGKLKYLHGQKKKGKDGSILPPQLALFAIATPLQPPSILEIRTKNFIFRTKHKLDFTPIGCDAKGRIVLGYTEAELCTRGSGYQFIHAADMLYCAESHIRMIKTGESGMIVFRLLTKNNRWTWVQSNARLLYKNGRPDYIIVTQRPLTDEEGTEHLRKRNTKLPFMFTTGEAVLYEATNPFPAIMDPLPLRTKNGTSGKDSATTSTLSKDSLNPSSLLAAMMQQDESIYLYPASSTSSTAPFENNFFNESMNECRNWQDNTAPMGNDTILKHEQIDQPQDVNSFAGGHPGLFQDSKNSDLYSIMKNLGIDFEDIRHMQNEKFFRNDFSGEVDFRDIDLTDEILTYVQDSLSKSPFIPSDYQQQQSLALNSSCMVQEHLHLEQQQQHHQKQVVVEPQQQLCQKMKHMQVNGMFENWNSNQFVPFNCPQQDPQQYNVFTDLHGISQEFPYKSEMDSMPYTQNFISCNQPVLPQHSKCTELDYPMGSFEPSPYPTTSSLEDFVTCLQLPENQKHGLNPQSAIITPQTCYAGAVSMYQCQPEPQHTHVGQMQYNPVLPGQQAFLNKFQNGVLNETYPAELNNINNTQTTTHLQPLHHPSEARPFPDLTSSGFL
Chain of Peroxisome proliferator-activated receptor delta (Homo sapiens) (Q03181 whole entry, looked up): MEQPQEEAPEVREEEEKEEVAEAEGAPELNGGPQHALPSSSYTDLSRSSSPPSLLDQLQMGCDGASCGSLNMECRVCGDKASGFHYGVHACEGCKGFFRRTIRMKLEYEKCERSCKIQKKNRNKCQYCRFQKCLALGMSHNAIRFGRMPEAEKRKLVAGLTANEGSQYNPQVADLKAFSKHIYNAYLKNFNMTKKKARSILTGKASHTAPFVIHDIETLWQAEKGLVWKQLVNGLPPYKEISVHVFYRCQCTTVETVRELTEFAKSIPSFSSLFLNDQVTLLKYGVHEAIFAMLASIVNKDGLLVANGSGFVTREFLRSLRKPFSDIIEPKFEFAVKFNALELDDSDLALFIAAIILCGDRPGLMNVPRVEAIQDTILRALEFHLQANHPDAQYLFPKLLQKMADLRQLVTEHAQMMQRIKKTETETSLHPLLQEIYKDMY
Chain of Vitamin D3 receptor (Homo sapiens) (P11473 whole entry, looked up): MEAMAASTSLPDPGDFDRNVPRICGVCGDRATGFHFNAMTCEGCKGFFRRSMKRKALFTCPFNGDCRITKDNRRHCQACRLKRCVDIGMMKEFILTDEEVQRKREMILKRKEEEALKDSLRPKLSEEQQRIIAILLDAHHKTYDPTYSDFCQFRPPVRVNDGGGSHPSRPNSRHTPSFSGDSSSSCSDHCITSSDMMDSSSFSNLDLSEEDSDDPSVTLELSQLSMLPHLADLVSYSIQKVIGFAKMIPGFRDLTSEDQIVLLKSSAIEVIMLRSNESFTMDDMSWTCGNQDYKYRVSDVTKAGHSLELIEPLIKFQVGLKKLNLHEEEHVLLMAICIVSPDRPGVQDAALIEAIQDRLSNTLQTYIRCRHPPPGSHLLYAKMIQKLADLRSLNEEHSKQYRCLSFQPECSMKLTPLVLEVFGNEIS
Chain of Bile acid receptor (Homo sapiens) (Q96RI1 whole entry, looked up): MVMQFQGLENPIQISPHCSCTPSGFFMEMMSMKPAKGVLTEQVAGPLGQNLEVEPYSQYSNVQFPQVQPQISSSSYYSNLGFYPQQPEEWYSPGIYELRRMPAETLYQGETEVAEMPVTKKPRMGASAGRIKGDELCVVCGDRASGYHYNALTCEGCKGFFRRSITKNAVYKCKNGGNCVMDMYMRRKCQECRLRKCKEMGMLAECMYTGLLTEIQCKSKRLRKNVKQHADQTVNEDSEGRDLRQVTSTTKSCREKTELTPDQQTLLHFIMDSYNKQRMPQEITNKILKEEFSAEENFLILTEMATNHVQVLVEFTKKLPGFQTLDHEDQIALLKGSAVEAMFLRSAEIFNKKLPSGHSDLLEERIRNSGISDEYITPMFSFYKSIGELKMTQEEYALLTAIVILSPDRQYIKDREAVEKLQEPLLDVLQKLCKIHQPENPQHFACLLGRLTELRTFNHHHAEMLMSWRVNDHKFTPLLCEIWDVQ

COc1cc(CCC(C)=O)ccc1O
inactive: [1] | [2] | [3] | [4] | [5] | [6] | [7] | [8] | [9] | [10] | [11] | [12] | [13] | [14] | [15] | [16] | [17] | [18]

CC(=O)NC(Cc1ccccc1)C(=O)O (centres undefined)
inactive: [1] | [2] | [3] | [4] | [19] | [6] | [7] | [8] | [9] | [10] | [11] | [12] | [14] | [15] | [17] | [18]

O=Cc1ccccc1[N+](=O)[O-]
inactive: [1] | [2] | [3] | [4] | [5] | [20] | [6] | [7] | [8] | [9] | [10] | [11] | [12] | [14] | [16] | [18]

O=C(O)/C=C/c1ccc(Cn2ccnc2)cc1
inactive: [1] | [2] | [3] | [4] | [5] | [20] | [6] | [7] | [8] | [9] | [10] | [12] | [13] | [14] | [15] | [16] | [17] | [18]

CC(=O)N[C@@H](CCC(N)=O)C(=O)O
inactive: [1] | [2] | [3] | [4] | [5] | [20] | [6] | [7] | [8] | [9] | [10] | [11] | [12] | [13] | [15] | [16] | [18]

CC1(C)SC(C)(C)SC(C)(C)S1
inactive: [1] | [2] | [3] | [4] | [5] | [20] | [6] | [7] | [8] | [9] | [10] | [11] | [12] | [13] | [14] | [15] | [16] | [17]

C=CCn1c(=O)n([C@@H]2O[C@H](CO)[C@@H](O)[C@H]2O)c2nc(N)[nH]c(=O)c21
inactive: [1] | [2] | [3] | [4] | [5] | [20] | [6] | [7] | [9] | [11] | [13] | [14] | [15] | [16]

CCN(CC)S(=O)(=O)c1ccc(C(=O)O)cc1
inactive: [1] | [2] | [3] | [4] | [5] | [6] | [7] | [8] | [9] | [10] | [11] | [12] | [14] | [16] | [17]

CCCCCCOC(=O)c1ccccc1O
inactive: [1] | [2] | [3] | [4] | [5] | [20] | [6] | [7] | [8] | [9] | [10] | [11] | [12] | [13] | [14] | [15] | [17] | [18]

CCC(C)OC(=O)N1CCCCC1CCO (centres undefined)
inactive: [1] | [2] | [3] | [4] | [5] | [6] | [7] | [8] | [9] | [10] | [11] | [13] | [15] | [16] | [17] | [18]

CC/C=C\C#N
inactive: [1] | [2] | [3] | [4] | [5] | [20] | [6] | [7] | [8] | [9] | [10] | [11] | [16]

C#CC(O)CCCCC (centres undefined)
inactive: [1] | [2] | [3] | [4] | [5] | [20] | [6] | [7] | [8] | [9] | [10] | [11] | [14] | [16]

C1C2OC2C2C1C1CC2C2OC12 (centres undefined)
inactive: [1] | [2] | [3] | [4] | [5] | [20] | [6] | [7] | [8] | [11] | [14] | [16] | [17]

COCCOC(=O)CC#N
inactive: [1] | [2] | [3] | [4] | [5] | [20] | [6] | [7] | [8] | [9] | [10] | [11] | [12] | [14] | [16] | [17]

CN(C)C(=O)Nc1ccccc1
inactive: [1] | [2] | [3] | [4] | [5] | [20] | [6] | [7] | [8] | [9] | [10] | [11] | [12] | [14] | [16] | [17] | [18]

CC(C)[C@H](N)C(=O)OCCOCn1cnc2c(=O)[nH]c(N)nc21
inactive: [1] | [2] | [3] | [4] | [5] | [20] | [6] | [7] | [8] | [9] | [10] | [11] | [12] | [13] | [16]
